# Where “and” joins values, the source holds several entries; their conditions need not be identical. Equal entries are not always repeated. Records with an inconclusive call do not appear. Some compounds were tested as several samples or in several runs, with calls that do not always agree. Calls of active or inactive are those of the source. Rule for the calls: active = hit-call score of the fitted dose curve at least 0.9, where 1 is the maximum; inconclusive = response in the unintended direction; inactive = score below 0.9.
# Experiments:
# [1] = ATG_XTT_Cytotoxicity: Cytotoxicity Assessment in the Attagene TRANS-FACTORIAL HepG2 Assay (AID 2283584);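 for AC50: cells exposed to compound for 24 h before reading; active means loss of viability signal versus DMSO baseline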
# Outline: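 Viability endpoint from XTT after 24 h chemical exposure of reporter-transfected human HepG2 liver cells; signal loss fitted relative to DMSO negative control.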
# [2] = TOX21_p53_BLA_p2_viability: Viability Assessment in the Tox21 HCT-116 p53 Agonism Beta-lactamase Assay, Phase 2 (AID 2283591);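 note: compound exposure lasted 16 h at 37 °C; actives lower the ATP signal meaning cytotoxicity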
# Outline: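 Cytotoxicity readout: CellTiter-Glo ATP luminescence, 30 min at room temperature, after the beta-lactamase read. Cells were HCT116 exposed 16 h at 37C to compounds pin-transferred at 217-fold dilution from DMSO stocks.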
# [3] = target: Cellular tumor antigen p53 (Homo sapiens) (UniProt P04637); test: TOX21_p53_BLA_p2_ratio: Tox21 HCT-116 p53 Agonism Beta-lactamase Assay, Ratio, Phase 2 (AID 2283592)
# Outline: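 Gain-of-signal p53 agonism was scored from the beta-lactamase FRET ratio (460/530 nm, 405 nm excitation) in HCT116 cells treated 16 h at 37C, 5% CO2, with DMSO serving as negative control and baseline.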
# [4] = TOX21_p53_BLA_p3_viability: Viability Assessment in the Tox21 HCT-116 p53 Agonism Beta-lactamase Assay, Phase 3 (AID 2283593);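 note: cells exposed to compound for 16 h before reading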
# Outline: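 Cellular ATP was quantified by CellTiter-Glo luminescence, read after 30 min at room temperature. Beforehand, HCT116 cells (4000/well) received compound 5 h post-seeding, 217-fold diluted from DMSO, then incubated 16 h at 37C.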
# [5] = target: Cellular tumor antigen p53 (Homo sapiens) (UniProt P04637); test: TOX21_p53_BLA_p3_ratio: Tox21 HCT-116 p53 Agonism Beta-lactamase Assay, Ratio, Phase 3 (AID 2283596)
# Outline: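 HCT116 p53-bla cells (4000/well) given compound in DMSO (217-fold dilution) after 5 h, incubated 16 h at 37C. CCF4-AM substrate 2 h at room temperature; 460/530 nm emission ratio, gain fitted against DMSO.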
# [6] = TOX21_p53_BLA_p4_viability: Viability Assessment in the Tox21 HCT-116 p53 Agonism Beta-lactamase Assay, Phase 4 (AID 2283597);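 note: hits lower the luminescence signal meaning cytotoxicity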
# Outline: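 Following a 16 h exposure at 37C, the treated HCT116 wells were first read for the FRET ratio. They were then lysed with CellTiter-Glo, and ATP luminescence was recorded after 30 min at room temperature.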
# [7] = target: Cellular tumor antigen p53 (Homo sapiens) (UniProt P04637); test: TOX21_p53_BLA_p5_ratio: Tox21 HCT-116 p53 Agonism Beta-lactamase Assay, Ratio, Phase 5 (AID 2283599)
# Outline: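 Beta-lactamase reporter ratio (blue 460 nm over green 530 nm, 405 nm excitation) after 2 h CCF4-AM loading, in HCT-116 cells exposed 16 h at 37 C to compounds pinned at 217-fold dilution. Increases relative to DMSO baseline scored.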
# [8] = TOX21_p53_BLA_p5_viability: Viability Assessment in the Tox21 HCT-116 p53 Agonism Beta-lactamase Assay, Phase 5 (AID 2283600)
# Outline: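 After the 460/530 nm beta-lactamase measurement, the wells received an ATP-detection luciferase reagent; signal was read 30 min later at RT. Compound treatment lasted 16 h on cells pre-incubated 5 h post-seeding.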
# [9] = target: Cellular tumor antigen p53 (Homo sapiens) (UniProt P04637); test: TOX21_p53_BLA_p4_ratio: Tox21 HCT-116 p53 Agonism Beta-lactamase Assay, Ratio, Phase 4 (AID 2283601)
# Outline: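 Signal is the blue/green (460nm/530nm) ratio of cleaved versus uncleaved CCF4-AM substrate, read after 2 h substrate loading. Cells were HCT116 carrying the p53-responsive beta-lactamase reporter, dosed 16 h at 37C, 5% CO2; CellTiter-Glo measured in parallel.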
# Cellular tumor antigen p53 (Homo sapiens), sequence (P04637 whole entry, looked up): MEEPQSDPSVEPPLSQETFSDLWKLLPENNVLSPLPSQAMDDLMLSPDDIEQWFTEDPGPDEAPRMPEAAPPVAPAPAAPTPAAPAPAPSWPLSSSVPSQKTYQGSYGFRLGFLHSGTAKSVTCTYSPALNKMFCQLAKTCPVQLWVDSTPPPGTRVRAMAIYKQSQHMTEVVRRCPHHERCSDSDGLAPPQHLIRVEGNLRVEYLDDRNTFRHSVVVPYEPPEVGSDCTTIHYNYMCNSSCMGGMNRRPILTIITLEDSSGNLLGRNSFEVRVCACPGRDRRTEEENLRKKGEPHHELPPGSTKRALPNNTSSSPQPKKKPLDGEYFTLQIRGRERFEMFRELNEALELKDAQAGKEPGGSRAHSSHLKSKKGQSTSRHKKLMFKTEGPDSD
compound,measurement,setting,value
O=S1OC[C@@H]2[C@H](CO1)[C@]1(Cl)C(Cl)=C(Cl)[C@@]2(Cl)C1(Cl)Cl (some centres undefined),outcome,[1],inactive
same,AC50,[2],67.1 µM (active)
same,outcome,[3],inactive
same,AC50,[4],84.1 µM (active)
same,outcome,[5],inactive
same,AC50,[6],83.6 µM (active)
same,outcome,[7],inactive
same,outcome,[8],inactive
same,outcome,[9],inactive
N#CS,outcome,[1],inactive
same,outcome,[2],inactive
same,outcome,[3],inactive
same,outcome,[4],inactive
same,outcome,[5],inactive
same,outcome,[6],inactive
same,outcome,[7],inactive
same,outcome,[8],inactive
same,outcome,[9],inactive
OC(c1ccc(Cl)cc1)(c1ccc(Cl)cc1)c1cccnc1,AC50,[1],67.7 µM (active)
same,AC50,[2],46.1 µM (active)
same,AC50,[3],44.3 µM (active)
same,outcome,[4],inactive
same,outcome,[5],inactive
same,AC50,[6],60.5 µM (active)
same,AC50,[7],72.5 µM (active)
same,outcome,[8],inactive
same,AC50,[9],70.9 µM (active)
CC(O)(CS(=O)(=O)c1ccc(F)cc1)C(=O)Nc1ccc(C#N)c(C(F)(F)F)c1 (centres undefined),outcome,[1],inactive
same,outcome,[2],inactive
same,outcome,[3],inactive
same,outcome,[4],inactive
same,outcome,[5],inactive
same,outcome,[6],inactive
same,outcome,[7],inactive
same,outcome,[8],inactive
same,outcome,[9],inactive
Brc1ccc(Br)cc1,outcome,[1],inactive
same,outcome,[2],inactive
same,outcome,[3],inactive
same,outcome,[4],inactive
same,outcome,[5],inactive
same,outcome,[6],inactive
same,outcome,[7],inactive
same,outcome,[8],inactive
same,outcome,[9],inactive
O=[N+]([O-])c1ccc(Cl)c([N+](=O)[O-])c1,AC50,[1],20.2 µM (active)
same,AC50,[2],45.5 µM (active) and 39.7 µM (active)
same,AC50,[3],75.5 µM (active)
same,outcome,[3],inactive
same,AC50,[4],86.3 µM (active) and 41.1 µM (active)
same,outcome,[5],inactive
same,AC50,[6],71.9 µM (active) and 42.9 µM (active)
same,AC50,[8],44 µM (active) and 44.4 µM (active)
same,AC50,[9],22.7 µM (active)
same,outcome,[9],inactive
O=[N+]([O-])c1ccc(Nc2ccccc2)cc1,outcome,[1],inactive
same,AC50,[2],32.5 µM (active)
same,AC50,[3],72.5 µM (active)
same,outcome,[3],inactive
same,AC50,[4],61 µM (active)
same,outcome,[4],inactive
same,AC50,[5],42.4 µM (active) and 90.9 µM (active)
same,AC50,[6],82.4 µM (active)
same,outcome,[6],inactive
same,AC50,[8],66.3 µM (active)
same,outcome,[8],inactive
same,AC50,[9],43.1 µM (active)
same,outcome,[9],inactive
C=CC(=O)[O][Sn]([CH2]CCC)([CH2]CCC)[CH2]CCC,AC50,[1],1.09 µM (active)
same,AC50,[2],1.86 µM (active)
same,AC50,[3],13.5 µM (active)
same,AC50,[4],1.64 µM (active)
same,AC50,[5],13.6 µM (active)
same,AC50,[6],1.56 µM (active)
same,AC50,[7],13.4 µM (active)
same,AC50,[8],1.82 µM (active)
same,AC50,[9],13.4 µM (active)
OCC(c1ccc(Cl)cc1)c1ccc(Cl)cc1,outcome,[1],inactive
same,AC50,[2],69.5 µM (active)
same,AC50,[3],80.1 µM (active)
same,outcome,[4],inactive
same,outcome,[5],inactive
same,AC50,[6],71.1 µM (active)
same,AC50,[7],86.8 µM (active)
same,AC50,[8],70.4 µM (active)
same,AC50,[9],85.2 µM (active)
C=CC(=O)OCC(COC(=O)C=C)(COC(=O)C=C)COC(=O)C=C,AC50,[1],73.8 µM (active)
same,AC50,[2],16.6 µM (active)
same,outcome,[3],inactive
same,AC50,[4],57.9 µM (active)
same,outcome,[5],inactive
same,AC50,[6],13.3 µM (active)
same,outcome,[7],inactive
same,AC50,[8],21.3 µM (active)
same,AC50,[9],46.1 µM (active)
CCN(CC)C(=O)C(Cl)=C(C)OP(=O)(OC)OC,outcome,[1],inactive
same,outcome,[2],inactive
same,outcome,[3],inactive
same,outcome,[4],inactive
same,outcome,[5],inactive
same,outcome,[6],inactive
same,outcome,[7],inactive
same,outcome,[8],inactive
same,outcome,[9],inactive
Clc1cnc(Oc2ccc(Oc3ncc(Cl)cc3Cl)cc2)c(Cl)c1,outcome,[1],inactive
same,outcome,[2],inactive
same,outcome,[3],inactive
same,outcome,[4],inactive
same,outcome,[6],inactive
same,outcome,[7],inactive
same,outcome,[8],inactive
same,outcome,[9],inactive
CCOC(=O)C(SP(=S)(OC)OC)c1ccccc1 (centres undefined),outcome,[1],inactive
same,outcome,[2],inactive
same,outcome,[3],inactive
same,outcome,[4],inactive
same,outcome,[5],inactive
same,outcome,[7],inactive
same,outcome,[8],inactive
same,outcome,[9],inactive
O=NN1CCCCCCC1,outcome,[1],inactive
same,outcome,[2],inactive
same,outcome,[3],inactive
same,outcome,[5],inactive
same,outcome,[6],inactive
same,outcome,[7],inactive
same,outcome,[8],inactive
same,outcome,[9],inactive
CCCCOC(C)=O,outcome,[1],inactive
same,outcome,[2],inactive
same,outcome,[3],inactive
same,outcome,[4],inactive
same,outcome,[5],inactive
same,outcome,[9],inactive
CC(C)(C#N)N=NC(C)(C)C#N,outcome,[1],inactive
same,outcome,[2],inactive
same,outcome,[3],inactive
same,outcome,[4],inactive
same,outcome,[5],inactive
same,outcome,[7],inactive
same,outcome,[8],inactive
same,outcome,[9],inactive
O=C1C[C@@H]2OCC=C3CN4CC[C@]56c7ccccc7N1[C@H]5[C@H]2[C@H]3C[C@H]46,outcome,[1],inactive
same,outcome,[2],inactive
same,outcome,[3],inactive
same,outcome,[4],inactive
same,outcome,[5],inactive
same,outcome,[6],inactive
same,outcome,[8],inactive
same,outcome,[9],inactive
CCCCCCCCCCCCCl,outcome,[1],inactive
same,outcome,[2],inactive
same,outcome,[3],inactive
same,outcome,[4],inactive
same,outcome,[5],inactive
same,outcome,[6],inactive
same,outcome,[8],inactive
same,outcome,[9],inactive
CCOP(=S)(OCC)O/N=C(\C#N)c1ccccc1,outcome,[1],inactive
same,outcome,[2],inactive
same,outcome,[3],inactive
same,outcome,[5],inactive
same,outcome,[6],inactive
same,outcome,[7],inactive
same,outcome,[9],inactive
O=C(CCl)Nc1ccccc1,outcome,[1],inactive
same,outcome,[2],inactive
same,outcome,[3],inactive
same,outcome,[4],inactive
same,outcome,[5],inactive
same,outcome,[6],inactive
same,outcome,[9],inactive
O=[N+]([O-])c1ccccc1O,outcome,[1],inactive
same,outcome,[2],inactive
same,outcome,[3],inactive
same,outcome,[4],inactive
same,outcome,[6],inactive
same,outcome,[8],inactive
same,outcome,[9],inactive
